# Records with an inconclusive call do not appear. The source made the active and inactive calls. The call rests on the fitted dose curve; in most records, active means well fitted inhibition curve with a large enough effect; inconclusive means small, poorly fitted or top-dose-only effect; inactive means no such curve, though single readings can be large or run the other way.
# Molecular target: Glutaminase kidney isoform, mitochondrial (Homo sapiens) (UniProt O94925)
# Assay: qHTS for Inhibitors of Glutaminase (GLS): LOPAC Validation (AID 624146); further: nearly all actives have a fitted effect of over 60% in size;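 on activity change, negative = inhibition: glutamate product detected by oxidase and peroxidase coupled Amplex red fluorescence gain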
# Settings: glutaminase enzyme activity inhibition; series mostly up to 46.1 µM; activity change, negative = inhibition: at the top concentration
# Method in brief: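 Coupled fluorescence readout: glutamate oxidase/HRP/Amplex Red detect glutamate formed by hKGA from L-glutamine (1 mM solution added). Buffer 45 mM KH2PO4 pH 8.2, 0.02% Tween-20; reads at t0 and 30 min RT.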
# On the % scale 0 is the no-effect control and ±100 the full control effect; potency means the concentration at half of the fitted maximal effect.
# Sequence of Glutaminase kidney isoform, mitochondrial (Homo sapiens) (O94925 whole entry, looked up, canonical isoform): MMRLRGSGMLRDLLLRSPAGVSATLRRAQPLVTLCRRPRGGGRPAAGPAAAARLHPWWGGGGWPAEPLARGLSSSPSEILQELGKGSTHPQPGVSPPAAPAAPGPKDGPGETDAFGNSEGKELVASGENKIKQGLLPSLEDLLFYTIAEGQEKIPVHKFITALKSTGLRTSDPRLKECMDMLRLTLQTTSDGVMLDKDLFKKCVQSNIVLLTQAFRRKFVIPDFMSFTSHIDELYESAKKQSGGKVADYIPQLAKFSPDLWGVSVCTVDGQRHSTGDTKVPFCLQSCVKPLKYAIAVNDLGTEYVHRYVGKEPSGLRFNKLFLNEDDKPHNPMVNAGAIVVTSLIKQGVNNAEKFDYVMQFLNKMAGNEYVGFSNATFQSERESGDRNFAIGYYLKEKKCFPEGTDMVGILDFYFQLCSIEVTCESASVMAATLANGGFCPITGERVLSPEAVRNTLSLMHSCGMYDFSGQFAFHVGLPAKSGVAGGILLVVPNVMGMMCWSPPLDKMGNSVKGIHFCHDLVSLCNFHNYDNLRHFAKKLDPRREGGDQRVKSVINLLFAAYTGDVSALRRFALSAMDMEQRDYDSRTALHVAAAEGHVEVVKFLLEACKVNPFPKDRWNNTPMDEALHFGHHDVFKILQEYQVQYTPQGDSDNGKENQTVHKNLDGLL
Compound,"activity change, negative = inhibition",Potency
C[C@](N)(Cc1ccc(O)cc1)C(=O)O,-7.05% (inactive),
CCN(CC)CCCC(C)Nc1c2ccc(Cl)cc2nc2ccc(OC)cc12 (stereo unspecified),-21.2% (inactive),
CC(C)(C(=O)O)c1ccc(C(O)CCCN2CCC(C(O)(c3ccccc3)c3ccccc3)CC2)cc1 (stereo unspecified),-8.5% (inactive),
CC(C)(C)c1onc(OCP(=O)(O)O)c1CC(N)C(=O)O (stereo unspecified),,inactive
N=c1c[n+](N2CCOCC2)[n-]o1,128% (inactive),
C[C@]12C[C@H](O)[C@H]3[C@@H](CCC4=CC(=O)CC[C@@]43C)[C@@H]1CC[C@@H]2C(=O)CO,-0.309% (inactive),
C=Cc1c(C)c2cc3[nH]c(cc4nc(cc5nc(cc1[nH]2)C(C)=C5CCC(=O)O)C(CCC(=O)O)=C4C)c(C)c3C=C,1.63% (inactive),
CCN(CC)CCNC(=O)c1cc(Cl)c(N)cc1OC,-0.591% (inactive),
NC(N)=NCCC[C@H](N)C(=O)O,94.4% (inactive),
CN1CCN(C2Cc3ccccc3Sc3ccc(Cl)cc32)CC1 (stereo unspecified),49.9% (inactive),
CN(C)CCOC(C)(c1ccccc1)c1ccccn1 (stereo unspecified),29.3% (inactive),
CNC(=O)Oc1ccc2c(c1)[C@]1(C)CCN(C)[C@@H]1N2C,,10 µM (active)
NC1CCN(c2cccc(Cl)n2)CC1,-7.64% (inactive),
CCN(CC)C(C)CN1c2ccccc2Sc2ccccc21 (stereo unspecified),,11.2 µM (active)
CNCCC(Oc1ccc(C(F)(F)F)cc1)c1ccccc1 (stereo unspecified),3.68% (inactive),
CC1=C(CC(=O)O)c2cc(F)ccc2/C1=C\c1ccc(S(C)(=O)=O)cc1,2.91% (inactive),
CC(C)C(=O)c1c(C(C)C)nn2ccccc12,4.21% (inactive),
COCCOC(=O)C1=C(C)NC(C)=C(C(=O)OC/C=C/c2ccccc2)C1c1cccc([N+](=O)[O-])c1 (stereo unspecified),-22.4% (inactive),
CCCn1cnc2c1c(=O)n(CCCCC(C)=O)c(=O)n2C,-10.5% (inactive),
O=C1N=C(O)CN1/N=C/c1ccc(-c2ccc([N+](=O)[O-])cc2)o1,-11.6% (inactive),
Cc1cc(N)c2ccccc2[n+]1CCCCCCCCCC[n+]1c(C)cc(N)c2ccccc21,-24.8% (inactive),
OCc1cc(C(O)CNCCCCCCOCCCCc2ccccc2)ccc1O (stereo unspecified),-9.06% (inactive),
CN(C)CCCN1c2ccccc2Sc2ccc(Cl)cc21,-9.63% (inactive),
CCCCCCCCCCCCCCCC(=O)NCCO,-14.2% (inactive),
CC(C)(C)[C@]1(O)CCN2C[C@H]3c4ccccc4CCc4cccc(c43)[C@@H]2C1,,inactive
C#CCN(C)Cc1ccccc1,-8.83% (inactive),
